The panel holds about 83,000 compounds, 20% with a hit somewhere; the sample as a whole holds those more often.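 Negative percent growth values reflect cell death: -40 means 40% of the cells present at the start died, and -100 means all died.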 Unmarked numbers belong to inactive results. Activity calls are given as the source filed them. The calls were made as follows: active = growth percent below 10; inactive = the rest.

The assay has as its system MDA-MB-468 breast. The experiment in a line: NCI-60 one-dose screen, 48 h (100 = growth as untreated, 0 = no growth, -100 = all killed). The note with it: 10 µM unless noted.
For `O=C(/C(=C/c1ccc([N+](=O)[O-])cc1)SCc1ccccc1)c1ccc(Cl)cc1`, the growth was 70.4%.
Then `Cc1ccc2oc(=O)cc(C3C(C#N)=C(N)Oc4c3ccc3ccccc43)c2c1` (stereo not given), with 63.8%; and `O=C1/C(=C\c2coc3ccccc3c2=O)c2ccccc2N1c1c(Cl)cccc1Cl`, with 44.9%.
Then `O=C1N=c2cc3c(cc2=C/C1=C/c1sc(=S)n(CCc2ccc(O)cc2)c1O)OCCO3`, with 42.5%; and `C#C[C@]1(O)CC[C@H]2[C@@H]3CC=C4c5sc(Nc6ccc(C)cn6)nc5CC[C@]4(C)[C@H]3CC[C@@]21C`, with -23.1% (active).
For the compound `COc1ccc(-c2cc(-c3cc(OC)c(OC)c(OC)c3)c(C#N)c(=O)n2CCCCC(=O)O)cc1`, the growth is 109%.
As for `COc1cc(C)ccc1C(=O)c1ccc(C)cc1OC`, the figure is -20.3% (active); as for `CC1(C)Cc2c(sc3ncn4nc(-c5ccc(O)cc5)nc4c23)CO1`, 61.4%; as for `COc1ccc(S(=O)(=O)Nc2c(/C=C\c3cc(OC)c(OC)c(OC)c3)ccc(OC)c2O)cc1`, 10.9%.
Turning to `Cc1ccc(NC(=O)CSc2nnc3n(Cc4ccccc4)c(=O)c4c(C)c(C(N)=O)sc4n23)cc1`, the growth was 107%.
As for `COc1ccc2c(c1)CCCC21C(=O)Nc2ccccc21` (stereo not given), the figure is 103%; as for `CN1CCN(CC(=O)N(C)c2ccc(N=C(c3ccccc3)c3c(O)[nH]c4ccc([N+](=O)[O-])cc34)cc2)CC1`, 87.8%.
Then `O=C(CCCCl)NNc1nccc(Nc2ccc(S(=O)(=O)Nc3ccncc3)cc2)n1`, with 116%; and `c1csc(-c2c3ccc(=[N+]4CCCCC4)cc-3oc3cc(N4CCCCC4)ccc23)c1`, with -90% (active); and `COc1c2ccccc2c(OC)c2[nH]c(=O)ccc12`, with 60.9%.
As for `Cc1ccc(-c2nc(C(Cl)Cl)nc3cc(-c4ccccc4)nn23)cc1`, the figure is -54.2% (active); as for `O=CNc1ccc2c(c1)Cc1cc([N+](=O)[O-])ccc1-2`, -29.6% (active); as for `CC1(C)CC[C@]2(C(=O)N3CCCN(CC#N)CC3)CC[C@]3(C)C(=CC[C@@H]4[C@@]5(C)CC[C@H](O)C(C)(C)[C@@H]5CC[C@]43C)[C@H]2C1`, 41.2%.
For `[O-][n+]1ccccc1CCN(O)CCc1cccc[n+]1[O-]`, the growth was 110%.
As to `O=[N+]([O-])c1ccc(S(=O)(=O)N2CCN(c3ccnc4cc(Cl)ccc34)CC2)c([N+](=O)[O-])c1`, the growth was 82.7%.
With `CCOC(=S)SCc1ccc(Cl)cc1`, the growth was 106%.
Then `CCCCSc1nnc(-c2ccc(-c3ccc(Cl)cc3)nc2C)o1`, with 107%.
`Clc1cc(Cl)c(OCCCCCCN2CCNCC2)c(Cl)c1`: the growth was -12.2% (active).
As for `COc1ncc(-c2ccc3ncnc(Nc4cccc(Cl)c4)c3c2)cc1NS(=O)(=O)CCN1CCOCC1`, the growth was -52.8% (active).
With `COP(=O)(OC)c1nnn(-c2cccc([N+](=O)[O-])c2)c1C`, the growth is 120%.
Turning to `O=C1Nc2c(ccc(Cl)c2Cl)/C1=C\c1cc(C(F)(F)F)cc(C(F)(F)F)c1`, the growth was 7.18% (active).
As for `CNC1=C([N+](=O)[O-])C(c2ccc(OC)cc2)C(C#N)=C(c2cccs2)O1` (stereo not given), the figure is 117%; as for `Cc1nn(-c2ccc([N+](=O)[O-])cc2)c2ncnc(N/N=C/c3ccccc3O)c12`, -16.6% (active); as for `COc1ccc2c(c1)O/C(=C/c1ccc(OCC(=O)Nc3ccc(S(N)(=O)=O)cc3)cc1)C2=O`, 86.3%.
As for `CCC(=O)Nc1nnc(Cc2ccc(OC)c(OC)c2)s1`, the figure is -2.42% (active); as for `FC(F)(F)c1cc(CNc2ncc(Br)c(Cl)n2)cc(C(F)(F)F)c1`, 93.2%.
Then `O=C1CSC(c2ccccc2O)N1c1nnc(Cn2ccnc2)o1` (stereo not given), with 59.1%.
`COC1=CC(c2ccc[nH]2)=N/C1=C\c1[nH]c(C)c(C)c1CCC(=O)OCc1ccccc1`: the growth was 15.6%.
For the compound `CCC1CCc2nc3sc(C(=O)Nc4ccccc4C)c(N)c3cc2C1` (stereo not given), the growth was -0.179% (active).
Consider `C/C(=C\CCc1ccsc1)CC/C=C(\C)CCCN1CCN(CCO)CC1`, for which the growth is 7.83% (active).
As for `Cc1csc(NC(=O)c2sc3nc(-c4cccs4)ccc3c2N)n1`, the figure is 82%; as for `COc1ccc(-c2cc(-c3ccc(OC)c(OC)c3)nc(SCCCC(=O)NO)n2)cc1`, -30.7% (active).
With `CC(=O)c1c(O)c(C)c(O)c2c1OC1=CC(=O)/C(=C(/C)N)C(=O)C12C` (stereo not given), the growth is 74.6%.
For the compound `CCN(CC)c1ccc(NC(C(=O)c2ccccc2)c2ccccc2)cc1` (stereo not given), the growth is 1.41% (active).
Take `C[C@@H]1C[C@H]2C(=O)O[C@@H](C)C(NC(=O)[C@H](Cc3cc(F)cc(F)c3)NC(=O)Nc3ccc(C4CC4)cc3F)C(=O)N3CCC[C@H]3C(=O)N3CCCC[C@H]3C(=O)N[C@@H](CO)C(=O)N2C1` (stereo not given in full): the growth was -18.1% (active).

(Values after PubChem BioAssay (NCI).)
